Reference: PubChem BioAssay AID1851 (National Center for Advancing Translational Sciences (NCATS), 2009)
Among all 16,000 compounds or so, about 4,000 (25%) were called active. Roughly 26% stayed inconclusive and do not appear here. The call rests on the fitted dose curve; in most records, active means well fitted curve in the direction sought with a large enough effect; inconclusive means small, poorly fitted or top-dose-only effect, or effect the other way; inactive means no such curve, though single readings can be large or run the other way. The list is a sample of the results.

These compounds were tested against Cytochrome P450 2C9 (Homo sapiens) (UniProt P11712) (assay: Cytochrome panel assay with activity outcomes). Settings: recombinant CYP, pro-luciferin dealkylation, luminescence, p450-cyp2c9; series mostly up to 57.1 µM.
On the % scale 0 is the no-effect control and ±100 the full control effect.

Sequence of Cytochrome P450 2C9 (Homo sapiens) (P11712 whole entry, looked up): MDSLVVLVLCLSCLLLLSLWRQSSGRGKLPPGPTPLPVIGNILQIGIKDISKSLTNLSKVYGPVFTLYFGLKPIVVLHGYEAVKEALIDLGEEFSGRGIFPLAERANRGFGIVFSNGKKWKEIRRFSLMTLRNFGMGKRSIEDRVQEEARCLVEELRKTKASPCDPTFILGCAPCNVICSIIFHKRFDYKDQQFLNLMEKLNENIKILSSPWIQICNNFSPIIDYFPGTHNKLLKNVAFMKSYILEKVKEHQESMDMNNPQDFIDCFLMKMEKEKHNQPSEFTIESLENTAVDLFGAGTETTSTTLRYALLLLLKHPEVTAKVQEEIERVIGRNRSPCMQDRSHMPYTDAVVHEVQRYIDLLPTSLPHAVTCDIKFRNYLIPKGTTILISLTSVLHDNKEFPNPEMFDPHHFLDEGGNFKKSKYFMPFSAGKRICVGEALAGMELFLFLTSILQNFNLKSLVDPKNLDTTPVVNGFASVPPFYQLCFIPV

| SMILES | activity, negative = inhibition | AC50 |
| --- | --- | --- |
| O=C(Nc1cccc(C(=O)Nc2ccc(S(=O)(=O)O)c3cc(S(=O)(=O)O)cc(S(=O)(=O)O)c23)c1)Nc1cccc(C(=O)Nc2ccc(S(=O)(=O)O)c3cc(S(=O)(=O)O)cc(S(=O)(=O)O)c23)c1 |  | inactive |
| CN1CCc2cc(Cl)c(O)cc2[C@H](c2ccccc2)C1 |  | inactive |
| Cc1cc(Cl)ccc1OCC(=O)Nc1nc(N)nc(N)n1 | 23.6% [at 11.4 µM] (inactive) |  |
| CON1C(=O)C(=O)N(OC)C(C)(C)C1C (configuration not stated) |  | inactive |
| Cc1nc2cnc(N(C)C)nc2n(-c2ccccc2)c1=O |  | inactive |
| Cn1ncc([N+](=O)[O-])c1C(=O)N1CCOCC1 |  | inactive |
| CC(C)(C)OC(=O)[C@H]([C@@H]1N[C@@H](C(=O)O)C(C)(C)S1)N1C(=O)c2ccccc2C1=O | 19% [at 11.4 µM] (inactive) |  |
| Clc1ccc(C(c2nnnn2C2CCCC2)N2CCN(Cc3ccncc3)CC2)cc1 (configuration not stated) |  | 1.12 µM (active) |
| CCCS(=O)(=O)N1CCCC(C(=O)NCCN(C)Cc2ccccc2)C1 (configuration not stated) |  | inactive |
| COc1ncc2nc(CCc3ccccc3)c(=O)n(C)c2n1 |  | inactive |
| CN(C)c1ccc(-c2ccc3ncnc(N4CCNCC4)c3c2)cc1 | 6% [at 2.29 µM] (inactive) |  |
| N#CCSc1nc2cc(C(=O)N3CCCC3)ccc2c(=O)n1Cc1ccccc1 |  | 3.98 µM (active) |
| COc1ccc(CNC(=O)c2cnc(C)cn2)cc1 |  | 35.5 µM (active) |
| Cn1cccc1C(=O)N1CCC2(CC1)CN(c1ccccn1)C2 |  | inactive |
| Cc1ccc2nc(CC(=O)c3ccc4ccccc4c3)c(=O)[nH]c2c1 | -7.8% [at 11.4 µM] (inactive) |  |
| COc1ccc(N2C(=O)CC(S/C(N)=N/N=C(\C)c3cccs3)C2=O)cc1 (configuration not stated) |  | 3.98 µM (active) |
| CC(=O)NCCNc1nc(-c2ccc(C(=O)N(C)C)cc2)nc2ccccc12 | 6.97% [at 2.29 µM] (inactive) |  |
| C#CCN1C(C)=C(C(=O)OC)[C@@H](c2cccc([N+](=O)[O-])c2)C(C(=O)OCC)=C1C |  | 0.316 µM (active) |
| O=C(NCCN1CCOCC1)c1csc2c1CCCCC2 |  | inactive |
| O=C(c1ccc(S(=O)(=O)N2CCCCCC2)cc1)N1CCC(CN2C(=O)c3cccc4cccc(c34)C2=O)CC1 |  | inactive |
| CCN(CCO)Cc1csc2cccc(Br)c12 |  | inactive |

| SMILES | activity, negative = inhibition | AC50 |
| --- | --- | --- |
| CCOc1c2ccc(C(=O)NCCCCc3ccccc3)cc2nn1CC |  | 11.2 µM (active) |
| Oc1ccc(Cl)cc1Cc1cc(Cl)cc(Cc2cc(Cl)ccc2O)c1O |  | 2.51 µM (active) |
| COc1ccc(N(C)S(=O)(=O)c2ccc3c(c2)CCC(=O)N3)cc1 |  | inactive |
| Nc1nc2c(ncn2COC(CO)CO)c(=O)[nH]1 |  | inactive |
| CCOC(=O)c1ccccc1NC(=O)/C(C)=C/C(=O)O |  | inactive |
| CS(=O)(=O)c1ccccc1COC(=O)Nc1ccc(Cl)cc1 |  | inactive |
| Cc1ccc(C(=O)NNC(=O)CSc2nnc(-c3ccncc3)n2-c2ccc(C)cc2)cc1 |  | 5.01 µM (active) |
| CCc1ccc(N(C(=O)c2csnn2)C(C(=O)NCc2ccccc2)c2ccco2)cc1 (configuration not stated) |  | 14.1 µM (active) |
| C[C@@]12CC(=O)[C@@H]3[C@@H](CCC4=CC(=O)CC[C@]43C)[C@@H]1CC=C2CC(=O)O | 4.34% [at 11.4 µM] (inactive) |  |
| CCn1c(CCNC(=O)c2ccc(Cl)cc2Cl)n[nH]c1=S |  | inactive |
| Cc1cc(C)n(-c2nc3c(c(=O)[nH]c(=O)n3C)n2CC(C)C)n1 |  | inactive |
| COc1cccc(Nc2ncc3ncc(=O)n(CCC#N)c3n2)c1 |  | inactive |
| NCCSc1nc2ccccc2s1 |  | 1.58 µM (active) |
| Cn1cccc1C(=O)N1CCC2(CCCN(Cc3ccccc3)C2)CC1 |  | inactive |
| Cn1c(=O)c(-c2ccc(Cl)cc2)nc2cnc(Oc3cccc(Cl)c3)nc21 |  | inactive |
| COc1ccc2oc(C(=O)c3ccccc3)c(N)c2c1 |  | 11.2 µM (active) |
| CCCn1c(=O)c2[nH]c(C3CCCC3)nc2n(CCC)c1=O |  | inactive |
| CC(C)(C)c1nc(SCC(=O)Nc2ccc(N3CCOCC3)cc2)c2ccccc2n1 |  | 7.94 µM (active) |
| C=C[C@H](N)CCC(=O)O |  | inactive |
| O=C(NCCCn1ccnc1)c1ccc(Br)c(S(=O)(=O)N2CCOCC2)c1 |  | 0.708 µM (active) |
| CCN1CCN(CCCNC(=O)c2cc3cc4ccc(OC)cc4nc3o2)CC1 |  | inactive |

| SMILES | activity, negative = inhibition | AC50 |
| --- | --- | --- |
| CN1CCCC[C@@H]1CCN1CCCCC1 | -2.28% [at 11.4 µM] (inactive) |  |
| Cc1nc2cnc(N(C)C)nc2n(Cc2cccs2)c1=O |  | inactive |
| N#CCCn1c(=O)c(-c2cc(F)cc(F)c2)nc2cnc(Nc3ccccc3)nc21 |  | inactive |
| O=C1[C@H]2[C@H]3[C@H](O)[C@H](O)C/C(=N/OC[C@@H](O)COCc4ccco4)[C@H]3CC[C@@H]2C(=O)N1C[C@@H]1CCCO1 | 7.75% [at 11.4 µM] (inactive) |  |
| CC(C)(C)n1nnnc1C(c1cccnc1)N(Cc1ccccc1)Cc1ccco1 (configuration not stated) |  | 3.98 µM (active) |
| O=C(COc1ccc2ccccc2c1)Nc1ccc(Cc2ccncc2)cc1 |  | 0.316 µM (active) |
| N#Cc1cc(-c2ccccc2)cnc1Sc1ccc(Cl)cc1 |  | 3.55 µM (active) |
| COCCn1c(=O)c(-c2ccc(OC)cc2)nc2cnc(Nc3cccc(OC)c3)nc21 |  | inactive |
| CN(C)CCCN1c2ccccc2Sc2ccc3ccccc3c21 | -11.1% [at 11.4 µM] (inactive) |  |
| CCN(CC)CC[n+]1ccc2c(C)c3[nH]c4ccc(O)cc4c3c(C)c2c1 | -0.365% [at 11.4 µM] (inactive) |  |
| COc1cccc(-c2cc(NCc3ccccc3OC)ncn2)c1 | -9.54% [at 2.29 µM] (inactive) |  |
| C[C@@H](CCC(=O)O)C(=O)O | 3.2% [at 11.4 µM] (inactive) |  |
| CO[C@@H]1/C=C\CC(=O)N[C@@H](C)C(=O)OC[C@@H](OC)[C@H](C)CCCC(=O)OC[C@H]1C | -25.9% [at 11.4 µM] (inactive) |  |
| O=C(COC(=O)c1ccccc1Nc1cccc(C(F)(F)F)c1)NCc1ccco1 |  | 3.16 µM (active) |
| O=C(O)/C=C\c1cnc[nH]1 |  | inactive |
| CCCCN(C(=O)Nc1ccc(OCC)cc1)C1CCN(C(C)=O)CC1 |  | inactive |
| COC(=O)[C@@]1(Cc2ccc(OC)cc2)[C@H]2c3cc(C(=O)N4CCCC4)n(CCc4c[nH]c5cc(F)ccc45)c3C[C@H]2CN1C(=O)c1ccccc1 |  | 3.16 µM (active) |
| CCN(CC)Cc1c(O)ccc2c(=O)c(Oc3ccccc3OC)coc12 |  | 7.94 µM (active) |
| O=C(O)/C=C\C=C/c1ccc2c(c1)OCO2 | -5.25% [at 11.4 µM] (inactive) |  |
| Nc1nc2c(nc(Br)n2[C@@H]2O[C@H]3COP(=O)(O)O[C@@H]3[C@H]2O)c(=O)[nH]1 |  | inactive |
